The structures appear in SMILES notation. Inconclusive results are not listed. Active and inactive are the calls of the source. Calls come from the whole dose curve; as a rule, active = well fitted inhibition curve with a large enough effect; inconclusive = small, poorly fitted or top-dose-only effect; inactive = flat fitted curve, though single readings scatter.
% is set by controls: 0 for no effect and ±100 for the full control effect; potency is the fitted concentration of half-maximal effect.

This assay deals with HaCat. The experiment in a line: Cytotoxic Profiling of Annotated Libraries Using Quantitative High-Throughput Screening (AID 1296008). Note: nearly all actives have a fitted effect of over 60% in size. The conditions noted are these: Five cell lines viability, CellTiter-Glo ATP luminescence, 48-72 h; max response: hits give low values. The method, boiled down:
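Compounds were pin-transferred onto cells and incubated 48 or 72 hr at 37 degree Celsius, 95% humidity. CellTiter-Glo was added, plates sat 10 min at room temperature, then ATP-coupled luminescence was imaged as the viability read-out.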
(In general: ATP-based viability assays read luminescence as a measure of living cells.)
With `CC(C)c1cc(CNc2nc(Nc3cc(C4CC4)[nH]n3)cc(N3CCN(C)CC3)n2)on1`, the Potency is 2.31 µM (active).
For `C=C(F)c1sc(CNCCCNc2cc(=O)c3ccccc3[nH]2)c(C)c1Br`, the max response was -0.153% (inactive).
Take `Cc1[nH]c2ccccc2c1C1=C(NCCc2ccc(F)cc2)C(=O)N(C)C1=O`: the Potency is 8.2 µM (active).
In the case of `CCCOc1ccc(-c2nc(OC)c3ccccc3n2)cc1`, the max response was -0.801% (inactive).
For the compound `O=[N+]([O-])c1cccc2[nH]c(CNc3nc(N4CCOCC4)nc4c3ncn4-c3ccsc3)nc12`, the Potency is 0.461 µM (active).
Take `CC(C)c1nc(-c2ccc(NC(=O)Nc3cccc(C(F)(F)F)c3)c3ccccc23)c2c(N)nccn12`: the Potency was 7.31 µM (active).
For the compound `CCCCC1CCN(CCCC(=O)c2ccccc2C)CC1`, the max response was -61.6% (inactive).
Take `CCN1CCN(Cc2ccc(NC(=O)c3ccc(C)c(/C=C/c4cnc5[nH]ccc5c4OC)c3)cc2C(F)(F)F)CC1`: the Potency is 5.8 µM (active).
Turning to `COC1C(CO)OC(n2cnc3c(=O)[nH]cnc32)C1O` (configuration not stated), the max response was -1.42% (inactive).
In the case of `O=C(C(c1ccccc1)c1ccccc1)N1CCN(CC(O)COc2cccc3ncccc23)CC1` (configuration not stated), the max response was -24.2% (inactive).
On to `COC1=CC(=O)CC(C)C12Oc1cc(OC)cc(O)c1C2=O` (configuration not stated), for which the max response was 4.13% (inactive).
The same measure, in the same setting: with `CC(=O)O[C@@H]1[C@H](O)[C@@H](O[C@@H]2O[C@@H](C)[C@H](O[C@@H]3OC[C@@H](O)[C@H](O[C@@H]4OC[C@@H](O)[C@H](O)[C@H]4O)[C@H]3O)[C@@H](O[C@@H]3O[C@H](CO)[C@@H](O)[C@H](O)[C@H]3O)[C@H]2O)[C@H](OC(=O)[C@]23CCC(C)(C)C[C@H]2C2=CCC4[C@@]5(C)CC[C@H](O[C@@H]6O[C@H](C(=O)O)[C@@H](O)[C@H](O[C@@H]7OC[C@@H](O)[C@H](O)[C@H]7O)[C@H]6O[C@@H]6O[C@H](CO)[C@H](O)[C@H](O)[C@H]6O)[C@@](C)(C=O)C5CC[C@@]4(C)[C@]2(C)CC3)O[C@@H]1C` (some centres not stated) the figure was 0.448% (inactive).

The values are drawn from PubChem BioAssay (NCATS).
